# Bioassay records: PubChem, National Center for Advancing Translational Sciences (NCATS)
# Hits are enriched below; roughly 3% of the tested compounds scored in any of these assays.
# Tau fibril FP – tau fibrillization inhibition (FP); AID 1468; Potency, µM (doses to about 57.7 µM), inactives show at the highest dose activity, negative = inhibition, actives largely listed as inhibitors; 280,000 compounds, 0.39% hits; K18 P301L tau heparin fibrillization, Alexa594 FP, 6 h; P10636; note: nearly all actives have a fitted effect of over 55% in size
# Target sequence (P10636 561-689 P618L limits assumed): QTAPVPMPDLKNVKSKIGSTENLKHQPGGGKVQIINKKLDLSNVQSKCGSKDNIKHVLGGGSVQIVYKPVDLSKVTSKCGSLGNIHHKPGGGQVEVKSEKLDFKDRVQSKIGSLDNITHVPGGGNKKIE
#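 Recombinant K18 P301L […], labeled with Alexa 594 at 0.24 uM over 15 uM unlabeled; heparin inducer 20 uM final; 37 C, 6 hr; FP endpoint.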
# TRb-SRC2 inh – inhibitors of human thyroid hormone receptor beta-SRC2 interaction | 280,000 compounds, 0.065% hits | TRbeta-SRC2 peptide binding, fluorescence polarization; receptor liganded with 1 µM T3 | Potency, µM (series often up to 106 µM), inactives show at the top dose activity change, negative = inhibition, hits mostly inhibitors | AID 1469 | P10828;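 note: plate controls were bound peptide for no effect and peptide without receptor for full effect; nearly all actives have a fitted effect of over 50% in size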
# Target sequence (P10828 whole entry, looked up): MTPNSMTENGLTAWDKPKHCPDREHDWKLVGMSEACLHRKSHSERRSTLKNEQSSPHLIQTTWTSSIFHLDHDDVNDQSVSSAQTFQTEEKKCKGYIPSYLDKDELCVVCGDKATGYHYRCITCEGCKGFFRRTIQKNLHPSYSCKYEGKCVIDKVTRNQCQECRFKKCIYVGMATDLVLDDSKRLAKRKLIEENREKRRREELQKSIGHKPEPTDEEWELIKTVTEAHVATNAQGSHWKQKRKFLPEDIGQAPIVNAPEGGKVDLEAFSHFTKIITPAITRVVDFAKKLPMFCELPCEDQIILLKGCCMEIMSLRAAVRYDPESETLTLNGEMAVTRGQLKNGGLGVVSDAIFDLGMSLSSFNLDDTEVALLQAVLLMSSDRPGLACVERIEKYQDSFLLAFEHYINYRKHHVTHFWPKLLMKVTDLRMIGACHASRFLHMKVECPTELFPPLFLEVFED
#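 Compounds were added to 0.6 uM TRb ligand-binding domain and 20 nM Texas Red-labeled SRC2 peptide in Tris buffer containing 1 uM T3, incubated 5 hr at ambient temperature, then read by fluorescence polarization.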
# Tau ThT inhib – inhibitors of human tau fibril formation, thioflavin T binding. recombinant tau K18 P301L, heparin-induced fibrillization, ThT fluorescence. Potency, µM (series often up to 57.4 µM), inactives show at the top dose activity, negative = inhibition, usual class: inhibitors. 270,000 compounds, 2.1% hits; note: nearly all actives have a fitted effect of over 55% in size
#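 Aggregation was driven by heparin (20 uM final) acting on recombinant tau […] bearing P301L in 100 mM sodium acetate pH 7; fibrils were detected with Thioflavin T.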
# Tau fluor counter – counter-screen for tau fibril formation inhibitors; tau K18 P301L Alexa594 fluorescence, heparin fibrillization; Potency, µM (doses to about 57.7 µM), for the others: at the top dose activity change, negative = decrease; 280,000 compounds, 0.93% hits; note: nearly all actives have a fitted effect of over 55% in size
#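 Human tau K18 P301L (15 uM unlabeled, 0.24 uM Alexa 594-labeled) in 100 mM sodium acetate pH 7 with 20 uM heparin, 6 hr at 37 C. ThT 30 uM added, 1 hr ambient; Alexa 594 FP and total fluorescence read at 555/632 nm.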
# TR SRC2 fluor cs – counter-screen for TRb-SRC2 inhibitors: fluorescence interference; TRb/SRC2 Texas Red total fluorescence interference; Potency, µM (series often up to 106 µM), inactives show at the highest dose fluorescence change, negative = quenching; 280,000 compounds, 0.29% hits; active = well fitted curve in either direction with a large enough effect; inconclusive = small, poorly fitted or top-dose-only effect
#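 Human TRb ligand-binding domain at 0.6 uM with 20 nM Texas Red SRC2 peptide in Tris buffer containing 1 uM T3 and 5% DMSO, incubated with compound 5 h at ambient temperature. Total fluorescence (555/632 nm) calculated as parallel + 2 × perpendicular.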
# Active calls of the source: *; ? = inconclusive; · = no result given; [ ] = remark or other dose. Unless noted, calls come from the whole dose curve; as a rule, active = well fitted curve in the direction sought with a large enough effect; inconclusive = small, poorly fitted or top-dose-only effect, or another doubt; inactive = no such curve, though single readings can be large; an effect the other way counts as inactive or inconclusive. Unless noted, % is set by controls: 0 for no effect and ±100 for the full control effect; potency is the fitted concentration of half-maximal effect.
SMILES,Tau fibril FP,TRb-SRC2 inh,Tau ThT inhib,Tau fluor counter,TR SRC2 fluor cs
CN(C)c1ccc(/C=N\NC(=S)SCN2C(=O)C3CCC(C)(C2=O)C3(C)C)cc1 (configuration not stated),7.3%,8.5%,8.91µM*,12.6µM*[quencher],-2.8%
COc1ccc(/C=C2/CCCC(C(=O)C(F)(F)F)=C2O)cc1OC,-3.9%,-4.4%,?,-11.1%,-0.3%
COc1ccc2c(c1)c(CC(=O)Nc1c(C)cccc1C)c(C)n2C(=O)c1ccc(Cl)cc1,-12.7%,-1.1%,5.0%,-4.4%,-0.5%
Cc1ccc(/C=C/c2nc3ccccc3[nH]2)cc1,?,2.0%,?,?,-0.6%
Cc1cc(C(c2ccc(C)o2)c2ccc(C)o2)c(O)c([N+](=O)[O-])c1,-6.0%,-1.1%,?,-26.5%,-4.9%
COc1cc(/C=N/NC(=O)c2cccc([N+](=O)[O-])c2)ccc1OC(=O)c1ccco1,-1.1%,1.3%,?,?,-2.7%
O=C(Nc1cccc(C(F)(F)F)c1)Nc1ccc2snnc2c1,17.8µM*,4.4%,12.7%,?,-2.0%
CC(C)C(=O)Nc1cc(S(=O)(=O)Nc2ccc(Cl)cc2)ccc1Cl,-12.2%,1.2%,-3.0%,-27.2%,-3.1%
CCS(=O)(=O)N1N=C(c2ccc(C)cc2)CC1c1cc2ccc(OC)cc2nc1Cl (configuration not stated),39.8µM*,6.8%,-8.6%,?,-1.6%
COC(OC)(C(=O)c1ccccc1)c1ccccc1,·,-2.9%[201 µM],·,·,-2.8%[201 µM]
COC(=O)C/C=C\[C@@H](C)[C@@H](/C=N\O[C@@H](C)c1cn([C@H](CO)Cc2ccccc2)nn1)NS(=O)(=O)c1ccc(C)cc1,-3.8%[11.6 µM],0.3%[11.2 µM],-3.1%[11.5 µM],-13.5%[11.6 µM],-6.1%[11.2 µM]
C/C(CC(=O)Nc1cccc(Cl)c1Cl)=N\NC(=O)c1ccccc1C,-44.2%,-6.6%,5.62µM*,-35.4%,-8.6%
CC(C)CCCCCCCCCCCCCCC(=O)O,·,8.9%[201 µM],·,·,-1.8%[201 µM]
CCN(CC)c1nc(N)c2c(N)nc3c(c2c1C#N)CC(c1ccccc1)O3 (configuration not stated),11.7%,-6.4%,?,31.6µM*[quencher],-2.6%
CCOc1ccc(NC(=S)Nc2ccc3nsnc3c2)cc1,?,-7.4%,2.51µM*,14.1µM*[quencher],-4.6%
COc1cccc(NC(=O)Cn2c(=O)n(CC(=O)NCCc3ccccc3)c(=O)c3sccc32)c1,?,-5.4%,?,-29.4%,0.8%
COC(=O)c1c(-c2cccs2)csc1NC(=O)COc1ccc(C(C)C)cc1,?,-6.9%,28.2µM*,-17.0%,-20.6%
CCOC(=O)N/N=C1/C[C@@H](O)[C@@H](O)[C@@H]2[C@@H]3C(=O)N(c4cccc(Oc5ccccc5)c4)C(=O)[C@H]3CC[C@@H]12,-3.5%[11.6 µM],-2.6%[11.2 µM],-5.9%[11.5 µM],-4.6%[11.6 µM],-5.6%[11.2 µM]
O=C(Nc1cccc(C(F)(F)F)c1)c1ccc2nc(-c3ccco3)c(-c3ccco3)nc2c1,?,?,14.1µM*,15.8µM*[quencher],8.91µM*[quencher]
COc1ccccc1NC(=O)c1c(NCc2sccc2C)sc2c1CCCCC2,0.5%,2.3%,?,-19.3%,-2.1%
CC(C)CN1C(=O)/C(=C(/C#N)C(=O)NC2CCCCC2)c2ccccc21,?,-3.8%,17.8µM*,-13.2%,-0.2%
COc1ccc2c(c1)cc(CNc1ccc(OC)c(OC)c1)c(=O)n2CC(=O)Nc1ccccc1C,7.7%,8.3%,?,?,-1.1%
CC(C)c1ccc(NC(=O)CN2C(=O)C3(SCC(=O)N3c3ccc(F)cc3)c3ccccc32)cc1 (configuration not stated),?,6.9%,-5.8%,?,-4.9%
COc1ccc(C(=O)/C=C/Nc2ccc([N+](=O)[O-])cc2)cc1,-2.2%,2.2%,?,-10.9%,-7.3%
Cc1sc2nc3c(SC(C)C(=O)O)cc(C(=O)c4ccccc4O)cn3c(=O)c2c1C (configuration not stated),-11.9%,3.2%,14.1µM*,-7.0%,-2.4%
SMILES,Tau fibril FP,TRb-SRC2 inh,Tau ThT inhib,Tau fluor counter,TR SRC2 fluor cs
CC1=NN(c2ccccc2)C(=O)/C1=C\c1c(C)[nH]n(-c2ccccc2)c1=O,0.4%,3.2%,?,-17.6%,0.8%
COc1cc(C(c2c(C)[nH][nH]c2=O)c2c(C)[nH][nH]c2=O)ccc1OCc1ccc([N+](=O)[O-])cc1,-7.3%,?,10µM*,?,-7.1%
O=C(Nc1ccc2c(c1)OCCO2)Nc1ccc2c(c1)OCO2,?,-5.1%,?,?,-5.8%
COc1cc(/C=N/NC(=O)c2sc3ccccc3c2Cl)ccc1OC(=O)c1ccc([N+](=O)[O-])cc1,3.3%,1.2%,1.26µM*,?,0.2%
CCOc1ccc(NC(=S)/C(=C(\[O-])c2ccc(C)c([N+](=O)[O-])c2)[n+]2ccccc2)cc1,9.5%,-11.3%,25.1µM*,-25.1%,0.8%
C/C(CC(=O)Nc1cc(C)ccn1)=N\NC(=O)c1ccccc1C,?,-0.7%,?,?,-6.7%
CCCN1CCN(c2cc3c(cc2F)c(=O)c(S(=O)(=O)c2ccc(CC)cc2)cn3CC)CC1,1.4%,0.5%,0.4%,-0.9%,4.3%
COC(=O)C1=C(C)NC(C)=C(C(=O)OCCSc2ccccc2)C1C (configuration not stated),8.2%,1.7%,-14.8%,?,-2.2%
COc1ccc(N=C2SCC(c3ccc(C)cc3)=NN2CCO)cc1,13.0%,3.9%,?,?,-3.8%
CNC(=S)N(CCc1c(C)[nH]c2ccccc12)Cc1ccco1,7.2%,-6.9%,-11.2%,-29.1%,-2.0%
COc1ccc(N=Cc2c(O)[nH]c3ccccc23)cc1,15.5%,0.6%,?,?,-5.7%
COc1ccc(/C=C/C=C2\N=C(SC)SC2=O)cc1,?,-0.3%[53 µM],3.98µM*,-28.7%,-3.8%[53 µM]
Cc1csc(N/N=C/c2ccc(O)c([N+](=O)[O-])c2)n1,-2.3%,-3.3%,5.01µM*,?,-26.1%
O=[N+]([O-])c1ccc(C2=NN(CCO)C(=Nc3ccc(OC(F)(F)F)cc3)SC2)cc1,14.1%,8.4%,14.1µM*,?,-1.8%
CC[n+]1c(/C=C/c2c[nH]c3ccccc23)ccc2cc(C)ccc21,?,3.8%,2µM*,1.26µM*[fluorescent],0.1%
COc1cc2c(C#N)c(N3CCN(c4ccccc4OC)CC3)nc(N)c2c(N)n1,-10.3%,?,17.8µM*,12.6µM*[quencher],-10.0%
O=S(=O)(Nc1ccc(Cl)cc1)c1cccc(S(=O)(=O)c2ccc(Cl)c(Cl)c2)c1,11.2µM*,-1.2%,9.9%,?,-0.8%
